Screens (PubChem)
Most compounds without a hit are left out; they make up all but 15% or so of the library.
HCMV inh: human cytomegalovirus inhibition; HFF cells, HCMV-luciferase reporter, 72 h; active compounds read low; activity change, negative = inhibition, % at 57.5 µM; 4.5% of 410,000 active; AID 1259415; in the data active = activity change below about -60%; inconclusive = no clear call, values can overlap the other calls; inactive = above about -39%
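Human foreskin fibroblasts infected with luciferase-reporter HCMV at MOI 1 PFU/cell, compounds at two doses. Luciferase measured 72 h post infection; normalized to buffer-only basal and Salinomycin (10uM) controls.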
HCV inh: blocks hepatitis C virus. 3.4% of 340,000 active. Huh7.5.1 HCVcc-Cre infection, luciferase reporter, 44 h. AID 651820. Potency, µM (titrated, usually from 41.8 µM), hits mostly inhibitors
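Cells (1,000/well) were plated 4 h before compound, then infected with HCVcc-Cre virus (~0.5 moi). After 44 h further culture, infection was read as luciferase luminescence following a 15 min substrate incubation at room temperature.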
Pf growth 48h: inhibits P. falciparum growth in the first generation, 48 h; 5.9% of 310,000 active; Potency, µM (top dose mostly 28.7 µM), most hits filed as inhibitors; P. falciparum luciferase growth in erythrocytes, 48 h
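Luminescence readout; reporter = integrated firefly luciferase in P. falciparum. RBC culture at 2% hematocrit, 0.1% parasitemia final, 37 C/5% CO2; decreased signal taken as growth inhibition.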
SARS PLpro yeast: blocks SARS-CoV papain-like protease in a yeast assay. S. cerevisiae expressing SARS-CoV PLpro, growth rescue. Potency, µM (top dose mostly 32.9 µM), usual class: activators. 0.19% of 330,000 active; calls by dose curve; also: nearly all actives have a fitted effect of over 55% in size
Pf growth 96h: inhibits malaria parasite growth, 96 h | P. falciparum luciferase reporter growth, 96 h | Potency, µM (highest dose often 28.7 µM), usual class: inhibitors | 6.9% of 320,000 active
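Infected RBCs, 2% Hct / 0.05% parasitemia final; luciferase-reporter P. falciparum; cpd 96 h, 37 C, 5% CO2; luciferase detection reagent; luminescence.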
Sm TGR block: inhibitors of Schistosoma mansoni thioredoxin glutathione reductase. purified TGR, DTNB reduction, TNB absorbance 405 nm. Potency, µM (titrated, usually from 114 µM), most hits filed as inhibitors. Q962Y6. 3% of 360,000 active; also: nearly all actives have a fitted effect of over 60% in size
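Kinetic colorimetric format: TGR-catalysed, NADPH-driven DTNB reduction monitored via TNB absorbance. Enzyme dispensed at 20 nM; compound exposure 15 min at room temperature before reaction start.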
Each line names hits and unclear results; the compound was inactive in the other large screens. Unless noted, calls follow the shape of the dose curve; as a rule, active = well fitted curve in the direction sought with a large enough effect; inconclusive = small, poorly fitted or top-dose-only effect, or another doubt; inactive = no such curve, though single readings can be large; an effect the other way counts as inactive or inconclusive.

O=C(O)Cn1c(=O)c2c3c(sc2n(Cc2ccccc2)c1=O)CCCC3	none
CCOc1cccc(/C=N/Nc2nc(N3CCCC3)nc(N3CCCC3)n2)c1O	HCV inh inconclusive, Pf growth 48h 0.83µM
CN(C)CCn1c2ccccc2c2nc3ccc([N+](=O)[O-])cc3cc21	HCMV inh -108, Pf growth 48h 1.9µM, Pf growth 96h inconclusive
CC1(C)CC2CC(C)(CN2C(=O)COC(=O)c2ccccc2C(F)(F)F)C1 (stereo unspecified)	HCMV inh active, HCV inh inconclusive, Pf growth 48h inconclusive, Pf growth 96h inconclusive
Cn1nnnc1SCC(=O)Nc1ccccc1Cc1ccccc1	none
Cc1cccc(-n2ncc3c2CCCC3NC(=O)CCN2CCCO2)c1C (stereo unspecified)	HCMV inh -76, HCV inh inconclusive, SARS PLpro yeast inconclusive, Pf growth 96h inconclusive
CCC(=O)/C=C1/Sc2ccccc2N1CC	HCMV inh inconclusive
COc1ccc(NS(=O)(=O)c2cc(NC(=O)c3ccc(C)o3)ccc2N2CCCCC2)cc1	HCMV inh -90, HCV inh inconclusive, Pf growth 48h 9.3µM, Pf growth 96h inconclusive
CC(=O)C1C(c2ccc(F)cc2)c2c(noc2C)CC1(C)O (stereo unspecified)	none
CC(C)C(OC(=O)c1nsc(Cl)c1Cl)C(=O)NCC1CCCO1 (stereo unspecified)	none
O=C1CC(c2ccncc2)c2cc3c(cc2N1)OCCO3 (stereo unspecified)	none (no result: Pf growth 96h)
CCC(=O)Nc1cc(-c2nc3ccccc3s2)c(Cl)cc1Cl	HCMV inh -101 (no result: HCV inh, Pf growth 48h, SARS PLpro yeast, Pf growth 96h)
CC(=O)NCc1cc(Cl)c2cccnc2c1O	Pf growth 48h inconclusive (no result: HCMV inh, HCV inh)
CCC1(CC)NC(=O)N(CC(=O)OCC(=O)Nc2cc(OC)ccc2OC)C1=O	none
Cc1ccc(C(=O)N/C(=C\c2ccc(-c3cccc([N+](=O)[O-])c3)o2)C(=O)NCCCN(C)C)cc1	HCV inh inconclusive, Pf growth 48h inconclusive, Pf growth 96h inconclusive
Fc1ccc(Br)cc1C1C=C(c2ccc(Br)cc2)Nc2nnnn21 (stereo unspecified)	none (no result: HCV inh, Pf growth 48h, SARS PLpro yeast, Pf growth 96h)
CC(Cc1c[nH]c2ccccc12)C(=O)NCc1ccco1 (stereo unspecified)	none (no result: Pf growth 48h)
CC(C)c1nc(SCC(=O)Nc2nccs2)c2ccccc2n1	HCMV inh inconclusive, Pf growth 96h inconclusive
COc1ccccc1NC(=O)NNC(=O)CCc1ccccc1	none
COC(=O)c1cc(=O)n(Cc2cccs2)c(=NCc2cccs2)s1	none (no result: HCV inh, Pf growth 96h)
Cc1noc(C)c1S(=O)(=O)N1CCCN(C(=O)/C=C/c2ccccc2F)CC1	Pf growth 48h inconclusive, Pf growth 96h inconclusive
NC(=O)C1CCN(c2oc(/C=C/c3ccccc3)nc2S(=O)(=O)c2ccccc2)CC1	Pf growth 48h inconclusive, Pf growth 96h inconclusive, Sm TGR block inconclusive
COC(=O)[C@@H]1CC[C@H](C)[C@@H](c2ccc(C)cc2)N1C(=O)c1ccc(/C=N/OC[C@@H](O)COCc2ccco2)cc1	HCV inh inconclusive, Pf growth 48h 6.57µM, Pf growth 96h 6.57µM, Sm TGR block inconclusive (no result: HCMV inh)
c1ccc(Nc2scc(-c3ccccc3)[n+]2Cc2ccco2)cc1	HCV inh inconclusive, Sm TGR block 40µM
CC(C)N=C(NS(=O)(=O)c1ccc(Br)cc1)c1ccc(Cl)cc1	none
Cc1oc(-c2ccc(Cl)cc2)nc1Cn1c(=O)cc(C)c2c(C)nn(-c3cccc(F)c3)c21	none (no result: HCV inh, Pf growth 48h, SARS PLpro yeast, Pf growth 96h)
Cc1ccc2nc(Cl)c(C3CC(c4ccco4)=NN3C(=O)CCCC(=O)O)cc2c1 (stereo unspecified)	HCMV inh inconclusive, HCV inh inconclusive, Sm TGR block 35µM
CCn1c(/C=C/Nc2ccccc2)[n+](CC)c2cc(Cl)c(Cl)cc21	HCV inh inconclusive, Pf growth 48h 7.4µM, Pf growth 96h inconclusive
N#Cc1ccc(NC(=O)COC(=O)CCc2nc3ccccc3c(=O)[nH]2)cc1	none
CCC1CCC(NC(=O)Nc2cccc(OC)c2)CC1 (stereo unspecified)	none
Cc1ccc(NC(=O)COc2ccccc2)c(NC(=O)c2ccccc2C)c1	HCMV inh -64 (no result: Pf growth 48h, SARS PLpro yeast, Pf growth 96h, Sm TGR block)
CCOC(=O)C(CCCOc1ccccc1C)C(=O)OCC	HCV inh inconclusive, Pf growth 96h 9.3µM
O=C(CC1Nc2ccccc2NC1=O)NCC1COc2ccccc2O1 (stereo unspecified)	Pf growth 48h 12µM (no result: HCMV inh)
